From the supplement of paper PMC10105736

Legend:
Test in all cases: MAPPIT interaction score (arbitrary units); higher = stronger binary interaction signal, active = hit call of the paper;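 active = MAPPIT score above the 99th percentile of random reference set scores in the same batch; inactive = at or below it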
Prosalpha2 = conditions: pair source set: Lit-BM-16
Rpt2 = conditions: MAPPIT configuration: N-N
Rpt4 = conditions: MAPPIT configuration: N-N; pair source set: Lit-BM-16
Prp3 = conditions: MAPPIT configuration: N-N
Prosbeta3 = conditions: MAPPIT configuration: N-C; pair source set: Lit-BM-16
Prosbeta2 = conditions: MAPPIT configuration: N-N; pair source set: Lit-BM-16
Pfdn1 = conditions: MAPPIT configuration: N-N; pair source set: Curagen_high_conf
Pten = conditions: MAPPIT configuration: N-N; pair source set: DPIM
Pgd = conditions: pair source set: RRS
Prosalpha4 = conditions: MAPPIT configuration: N-N; pair source set: Lit-BM-16
Prosbeta7 = conditions: pair source set: Lit-BM-16
Pfdn5 = conditions: pair source set: Lit-BM-16
Pgam5 = conditions: MAPPIT configuration: N-N; pair source set: DPIM
Pex3 = conditions: MAPPIT configuration: N-C; pair source set: screen_4
PolZ2 = conditions: MAPPIT configuration: N-N; pair source set: Finley_Y2H
Psi = conditions: MAPPIT configuration: N-N; pair source set: Lit-BM-16
Pis = conditions: MAPPIT configuration: N-N; pair source set: DPIM
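Further: HEK293T cells with Epo stimulation, STAT-responsive firefly luciferase reporter, fold induction versus unstimulated cells divided by the larger fold induction of two negative controls lacking either bait or prey.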

B1: Rpt6 (protein)
chain: MTVTNRMEIESAYHKGEGFRSYYIQKIEELQLVVAEKHQNLRRLQAQRNELNAKVRMLREELQLLQEQGSYVGEVVKPMDKKKVLVKVHPEGKFVVDLDKNIDINDVTPNCRVALRNESYTLHKILPNKVDPLVSLMMVEKVPDSTYEMVGGLDKQIKEIKEVIELPVKHPELFDALGIAQPKGVLLYGPPGTGKTLLARAVAHHTECTFIRVSGSELVQKFIGEGSRMVRELFVMAREHAPSIIFMDEIDSIGSSRIESGSGGDSEVQRTMLELLNQLDGFEATKNIKVIMATNRIDILDPALLRPGRIDRKIEFPPPNEEARLDILKIHSRKMNLTRGINLRKIAELMPGASGAEVKGVCTEAGMYALRERRVHVTQEDFEMAVAKVMQKDSEKNMSIKKLWK
Question: With B1 as the binder, how does the MAPPIT interaction score (Prosalpha2; MAPPIT configuration: N-C) read?
Answer: 1.08 (inactive)

Question: And the MAPPIT interaction score (Prosalpha2; MAPPIT configuration: N-N)?
Answer: 1.52 (inactive)

Question: And the MAPPIT interaction score (Rpt2; pair source set: Finley_Y2H)?
Answer: 2.59 (inactive)

Question: And the MAPPIT interaction score (Rpt2; pair source set: Lit-BM-16)?
Answer: 2.59 (inactive)

Question: What about the MAPPIT interaction score (Rpt4) of the same binder?
Answer: -0.794 (inactive)

B2: CG4709 (protein)
chain: MEEYEAQLLVVEQALENAADDAQRQDLLALKNNLQELLALTRESGDEAPIDELPQQGDNLDDELQRLKSELNDLEAAGSSQTALDEERQLADLRTKYTAMVGEKCSAPHEHSWGTCYHNALICGVDDEVVMNSEGVLDARLRVLFTNPTHREMLPCSYYLEGECRFDEAKCRFSHGALVTGSSIRKYNPPDFHKLSRSRPVFALLPDRLWHRGRVLCVNFVEQICRVRLDGQDHKERERDFKFEELYPLTTDQDEDDELSSEESNSSMNDNSSDEAESDMDDLEEARRARMVELSLFTFKPTERLGAWEEFTRGIGSKLMEKMGYIHGTGLGSDGRGIVTPVSAQILPQGRSLDACMELREAANGDKDYFSVERKLKRAQRRQRKADEKAYVRESQRVDVFTFLNDSVLGPGESTQQGEQVTKKAKTNELQQHSTKTLNVETVRIADEIRRKQRDMAKVKQSLDRNSGDAQLQKRLQVQMQSHKQELATLQAQERSLSKEQQTRKSKNKMFEF
Question: With B2 as the binder, how does the MAPPIT interaction score (Prp3; pair source set: Lit-BM-16) read?
Answer: 2.3 (inactive)

B3: Prosalpha4 (protein)
chain: MSSRYDRAVTIFSPDGHLLQVEYAQEAVRKGSTAVGVRGANCVVLGVEKKSVAQLQEDRKVRKICMLDNHVVMAFAGLTADARIMINRAQVECQSHRLNVEDPVTLEYITRFIAQLKQKYTQSNGRRPFGISCLIGGFDADGSAHLFQTEPSGIFYEYKANATGRSAKVVREFFEKSYREEEVANEHGAVKLAIRALLEVAQSGQNNLEVAIMENGKPLKMLDTDVITDYVKIIEKEKEEELEKKKQKK
Question: B3 was tested. Which MAPPIT interaction score (Prosbeta3) did it give?
Answer: 1.51 (inactive)

B4: Prosbeta4 (protein)
chain: MLNNYNSLAQPMWQNGPAPGEFYNFTGGQTPVQQLPRELTTMGPYGTKHSTASSTTGTSVLGIRYDSGVMLAADTLVSYGSMARYQNIERVFKVNKNILLGGSGDFADIQSIKRNIDQKMIEDQCCDDNIEMKPKSLASWMTRVLYNRRSRMNPLYIDVVVGGVDNEGTPYLANVDLRGRSYEDYVVATGFARHLAVPLVREKKPKDRDFTAVEASELIRTCMEVLYYRDTRNISQYTVGVCSVNGCGVEGPFQVNENWTFAETIKGY
Question: Which MAPPIT interaction score (Prosbeta2) does the source give for B4 here?
Answer: 2.07 (inactive)

B5: Cpsf6 (protein)
chain: MADVVLDLYAEDLDKDFAGQAQDEFGGDGVDLYDDIGGPTESAASGGGGGGTPSADGAAGPGSGEPGERNSGGPNGVYHQSSGSLTPTMNRRYQLYVGNLTWWTTDQDIANSLRDIGVSDLQEVKFFENRANGQSKGFSVISLGSESSLRAVLDQLPKKEMHGQAPVVTYPSKQALTQFESLQKTRPVPPPQQNGPPRGPAPPSMGGGPMPTGHPGGPQGGGPPGHPPRGMNSIMQPGQYRPQHMSQVPQVGGPNSGPPRMQPPMHPQGGLMGNQQPPPRYPSAQGQWPGQRPGGPRPGPPNGPPQRPMFQGGPMGMPVRGPAGPDWRRPPMHGGFPPQGPPRGLPPAPGPGGPHGAPAPHVNPAFFNQPGGPAQHPGMGGPPHGAPGPQPGMNMPPQQGMNMTPQHGPPPQFAQHGPRGPWPPPQGKPPGPFPDPQQMGPQLTEVEFEEVMSRNRTVSSSAIARAVSDAAAGEYSSAIETLVTAISLIKQSKVAHDERCKILISSLQDTLHGIEAKSYNRRERSRSRERSHRSRQRRERSTSRYRERSRERERDRDRERERDGGSYRERSRSRERERQAPDHYRDDSRSVRPRKSPEPVVAEAAEAPSSKRYYEDRERYRSSDRERRDRDRDRDRERERDRDRREEHRSRH
Question: How did the MAPPIT interaction score (Pfdn1) turn out when B5 was run?
Answer: 0.767 (inactive)

B6: mTerf3 (protein)
chain: MFCSALRNILRNSQNAAKNATITSQIRNLRGQQSVHHEVEVLTSPGITTKQNDKKTEPAECEGSKEVALDFRNREAHVPSFNLAAYVNNSSTLQQFLSLGVDLHSIERRKGLGDFVLKLDFEKNVKPYITFLVDQGVSPDDFGRMFTKNPLLFKEDLDDLQTRVNYLKSKRFSDEARQRILTQNPYWLMFSTRRVDRRLGYFQKEFKLSGHDLRLLATREPNAITYNMEHLRKSVFTLKEEMGFNAKELSDLVVRKPRLLMIPPDDLVERFSYIHQDMGLPHAQIVQCPELLASREFRLRERHEFLKLLGRAQYDPQKDLYISPKTIVEGNNFYFVRNVAKSDLETFDLFLKTR
Question: With B6 as the binder, how does the MAPPIT interaction score (Pten) read?
Answer: -0.325 (inactive)

B7: Mettl14 (protein)
chain: MSDVLKSSQERSRKRRLLLAQTLGLSSVDDLKKALGNAEDINSSRQLNSGGQREEEDGGASSSKKTPNEIIYRDSSTFLKGTQSSNPHNDYCQHFVDTGQRPQNFIRDVGLADRFEEYPKLRELIKLKDKLIQDTASAPMYLKADLKSLDVKTLGAKFDVILIEPPLEEYARAAPSVATVGGAPRVFWNWDDILNLDVGEIAAHRSFVFLWCGSSEGLDMGRNCLKKWGFRRCEDICWIRTNINKPGHSKQLEPKAVFQRTKEHCLMGIKGTVRRSTDGDFIHANVDIDLIISEEEEFGSFEKPIEIFHIIEHFCLGRRRLHLFGRDSSIRPGWLTVGPELTNSNFNSELYQTYFAEAPATGCTSRIELLRPKSPPPNSKVLRGRGRGFPRGRGRPR
Question: How did the MAPPIT interaction score (Prp3; pair source set: Curagen_high_conf) turn out when B7 was run?
Answer: 1.8 (inactive)

B8: up (protein)
chain: MSDDEEYTSSEEEEVVEETREETKPPQTPAEGEGDPEFIKRQDQKRSDLDDQLKEYITEWRKQRSKEEDELKKLKEKQAKRKVTRAEEEQKMAQRKKEEEERRVREAEEKKQREIEEKRMRLEEAEKKRQAMLQAMKDKDKKGPNFTIAKKDAGVLGLSSAAMERNKTKEQLEEEKKISLSFRIKPLAIEGFGEAKLREKAQELWELIVKLETEKYDLEERQKRQDYDLKELKERQKQQLRHKALKKGLDPEALTGKYPPKIQVASKYERRVDTRSYDDKKKLFEGGWDEISKDSNEKIWNEKKEQYTGRQKSKLPKWFGERPGKKAGEPETPEGEEDAKADEDIVEDDEEVEEEVVEEEDEEAEEDEEEEEEEEEEEEEEEEEEEEEEEEEEEEEE
Question: With B8 as the binder, how does the MAPPIT interaction score (Pgd; MAPPIT configuration: N-C) read?
Answer: 1.18 (inactive)

Question: What about the MAPPIT interaction score (Pgd; MAPPIT configuration: N-N) of the same binder?
Answer: 0.149 (inactive)

B9: Prosbeta3 (protein)
chain: MSILAYNGGCVVAMRGKDCVAIATDHRFGIQAQTISTDFKKVFHIGPRMFLGLTGLQTDILTVRDRLMFRKNLYETRENREMCPKPFSAMMSSFLYEHRFGPYFIEPVVAGLDPKTMEPFICNMDLIGCPNAPDDFVVAGTCAEQLYGMCETLWKPDLEPDQLFEVIAQSIVNAFDRDAMSGWGATVYIIEKDKITERTLKTRMD
Question: Which MAPPIT interaction score (Prosalpha2; MAPPIT configuration: N-N) does the source give for B9 here?
Answer: 1.33 (inactive)

Question: And the MAPPIT interaction score (Prosalpha4)?
Answer: -0.232 (inactive)

Question: And the MAPPIT interaction score (Prosbeta7; MAPPIT configuration: N-C)?
Answer: 0.398 (inactive)

Question: And the MAPPIT interaction score (Prosbeta7; MAPPIT configuration: N-N)?
Answer: 0.197 (inactive)

B10: Pfdn2 (protein)
chain: MSTESAKPALSQEAIVAQFQQLRNEQRNLVNSLNTLEMDLREHKTVIETLEAADPERKCFRQIGGVLCERTVKEVLPQLVENKDFIAKTIQMVTNDLSKKGSELNKFKEEHNIKIRGEHLVAEGAKGDDAEDKAENRNVLVFN
Question: Which results are given for B10?
Answer: MAPPIT interaction score (Pfdn5; MAPPIT configuration: N-C): 2.36 (inactive); MAPPIT interaction score (Pfdn5; MAPPIT configuration: N-N): 5.93 (active)

B11: Vps25 (protein)
chain: MAEFQWPWEYTFPPFFTLQPHEETRQQQLKVWTDLFLKYLRHTNRFTLSIGDQNSPLFHNEALKRRLSPELVLAILGELERSGHANPLDKRRQEWQVYWFTLEEYGNMVYDWVQETGQTNTICTLYEIASGENTSHLDFYGVDEAVLLSALRLLEEKGRCELIEMDGSHGVKFF
Question: How did the MAPPIT interaction score (Pgam5) turn out when B11 was run?
Answer: 2.9 (active)

B12: heix (protein)
chain: MATSSQLLPNGNLSRNGKTKTEDGEEVEAVVGARAAGADAGVALTGRLTGHPSTSGTFMKLKTYLLALRPWSLSASLVPTLLGSALAYRSQWAEEFSLATFFLTAFTVVTVHCAGNVVNTYFDFIKGIDKQKADDRTLVDHILTKDEVVSLGAILYMAGCGGFVLLAVLSPAKMEHLALIYFGGLSSSFLYTGGIGFKYIALGDLVILILFGPISVLFAFMSQTGHLDWTTMGYAIPLALNTEAILHSNNTRDADNDRRAGIVTLAILIGRTASHVLYAMLLFAPYSLFFIFGLKYSLWFLLPLVTLPQAFQIEKRFRNEQTMHLVPRQTAKLNFFFGILYVVACCCAHQLPTFGLRRN
Question: With B12 as the binder, how does the MAPPIT interaction score (Pex3) read?
Answer: -0.663 (inactive)

B13: rtp (protein)
chain: MAMDDYDDDMSSVGVTTARIENQHQQHPHQQGQHGHHQQGQGQSQYSAGAVKVGGWRYEDASRYIGEWNQRGQKHGIGHLQFADGTRYDGQFQEGLSQGVGCLWFADGAKYEGEFHQGWFHGNGIFWRADGMKYEGEFRGGKIWGLGLLTFQDFTHGFPRNEGFFQDCRFMRRRRCPEVVQRAQKCALMARSQCEHPY
Question: With B13 as the binder, how does the MAPPIT interaction score (PolZ2) read?
Answer: 0.217 (inactive)

B14: snRNP-U1-70K (protein)
chain: MTQYLPPNLLALFAAREPIPFMPPVDKLPHEKKSRGYLGVAKFMADFEDPKDTPLPKTVETRQERLERRRREKAEQVAYKLEREIALWDPTEIKNATEDPFRTLFIARINYDTSESKLRREFEFYGPIKKIVLIHDQESGKPKGYAFIEYEHERDMHAAYKHADGKKIDSKRVLVDVERARTVKGWLPRRLGGGLGGTRRGGNDVNIKHSGREDNERERERYRLEREREDREGPGRGGGSNGLDARPGRGFGAERRRSRSRERRDRERDRGRGAVASNGRSRSRSRERRKRRAGSRERYDEFDRRDRRDRERERDRDREREKKKKRSKSRERESSRERRERKRERRDRERGTGSGGDVKERKPDFRDMDVIKIKEEPVDDGYPTFDYQNATIKREIDDEDEEKYRPPPAHHNMFSVPPPPILGRGNASTNPNPDNGQQSSGDPSWWRQ
Question: For B14, which MAPPIT interaction score (Psi) is on record?
Answer: 0.25 (inactive)

B15: CG7601 (protein)
chain: MKVQDMDKCAPSSDWNVLYWVLGTVLMPVALPLAIINIWQRFQAQKFRNQLPGKVVLITGASSGLGESLAHVFYRAGCRVILAARRTQELERVKKDLLALDVDPAYPPTVLPLDLAELNSIPEFVTRVLAVYNQVDILINNGGISVRADVASTAVDVDLKVMVVNYFGSVALTKALLPSMVKRGSGHICFISSVQGKFAIPQRAAYSASKHAMQAFADSLRAEVANKNINVSCVSPGYIRTQLSLNALTGSGSSYGKVDETTAKGMSPDKLAERILQCILRKEPDIIVSDVQAKIAYYLRHLCPSLYFWIMAKRAVKLENAEKKST
Question: With B15 as the binder, how does the MAPPIT interaction score (Pis) read?
Answer: 0.037 (inactive)
